Screening data: PubChem, The Scripps Research Institute Molecular Screening Center
Compounds with a hit are over-represented: about 3.4% of the library has one in this group of screens.
TEAD-YAP inh: TEAD-YAP interaction inhibition; HEK-TIYL cells, TEAD-Gal4/YAP UAS-luciferase luminescence; inhibition, % at 9.12 µM; 640,000 tested, 1.4% active; AID 1259422; in the data active = inhibition above about 32%;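 also: 0% = median of test compound wells and 100% = reference inhibitor wells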
MITF inh: human MITF inhibition, primary screen; inhibition, % at 2.6 µM; 650,000 tested, 0.91% active; AlphaScreen MITF homodimerization, bead proximity signal; in the data active = inhibition above about 50%;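 also: 0% = vehicle wells with protein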
FBW7 act: activators of human E3 ligase FBW7. Q969H0. AlphaScreen FBW7–phospho-cyclin E peptide binding, activator screen. normalized activity (activation), % at 26.1 µM. 650,000 tested, 0.13% active. AID 1259310; in the data active = normalized activity above about 1.9%;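 also: purified mutant Fbw7 with reduced substrate affinity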
GPR151 activ: human GPR151 activation | Q8TDV0 | PathHunter beta-arrestin GPR151 cells, luminescence | activation, % at 11.2 µM | 650,000 tested, 1% active; in the data active = activation above about 4.9%;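 also: 0% = median of compound wells and 100% = cells with positive control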
Target sequence (Q8TDV0 whole entry, looked up): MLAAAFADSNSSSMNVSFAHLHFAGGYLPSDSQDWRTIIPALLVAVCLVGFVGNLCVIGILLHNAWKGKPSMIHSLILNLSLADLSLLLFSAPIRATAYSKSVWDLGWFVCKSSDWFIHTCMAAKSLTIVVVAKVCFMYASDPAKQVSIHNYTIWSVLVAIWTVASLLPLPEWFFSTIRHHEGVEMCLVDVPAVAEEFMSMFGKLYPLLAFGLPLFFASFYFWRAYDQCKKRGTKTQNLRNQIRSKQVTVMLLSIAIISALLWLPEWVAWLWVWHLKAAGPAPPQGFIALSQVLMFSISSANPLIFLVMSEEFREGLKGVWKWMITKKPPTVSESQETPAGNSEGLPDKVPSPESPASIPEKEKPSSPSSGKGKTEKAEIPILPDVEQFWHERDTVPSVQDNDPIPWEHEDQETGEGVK
The depositor's hits bear a star; ! = not active in a repeat.

SMILES	TEAD-YAP inh	MITF inh	FBW7 act	GPR151 activ
COc1ccc(-c2nnc3n2N=C(c2ccc(C)cc2)CS3)cc1OC	52*	15	0	-2
Cc1cc(NCc2ccc(Cl)cc2)n2ncnc2n1	0	16	0	-1
Brc1ccc(-c2nc(-c3ccccn3)no2)cc1	90*	4	0	-10
CCOc1ccc(NC(=O)c2ccc(O)cc2)cc1	64*	1	1	-3
COc1ccc(/C=C2\SC(=Nc3ccccc3F)NC2=O)c(OC)c1	17	16	0	-1
COCCNC(=O)CSCc1nc(-c2ccc(Cl)cc2)oc1C	-9	0	0	-1
C=C(C)COc1ccc2c(=O)c(Oc3ccc(OC)cc3)coc2c1	-28	-18	1	-1
CCCCN(C)c1ncnc(N)c1[N+](=O)[O-]	41*	17	0	-2
COc1ccc2ccccc2c1/C=C1\SC(=S)NC1=O	8	1	0	0
CN1CCN(Cc2c(O)ccc3c(=O)c(Oc4ccc(C(C)(C)C)cc4)c(C(F)(F)F)oc23)CC1	34*	3	1	-1
N#Cc1c(Cl)nc(Nc2ccccc2)c(Cl)c1Cl	33*	12	1	0
CCCCCCCC1C(O)CC(c2ccc(OC)cc2)NC1c1ccc(OC)cc1 (configuration not stated)	7	0	0	0
Cc1cc(Br)ccc1N1C(=O)/C(=C/c2ccc(Cl)cc2)C=C1c1ccccc1	-3	13	1.9*	0
CC(C)(C)Nc1ncnc2c1cnn2-c1ccccc1	45*	3	0	-1
CC(=O)N1CCc2cc(Br)cc(S(=O)(=O)Nc3ccc(Br)cc3F)c21	-15	-4	0	-1
COc1cccc(CN(CCN(C)C)C(=O)Nc2ccc(-c3cn[nH]c3)cc2)c1	-12	1	0	-1
COc1ccc(/C=N/NC(=O)COc2cccc(C)c2)c(OC)c1OC	-1	14	0	-1
NC(=S)/N=C1\CCN(c2cccc(C(F)(F)F)c2)N1	35*	-4	0	-1
Cc1noc(C)c1NC(=O)N1CCC2(CC1)NCCc1c2[nH]c2ccc(Cl)cc12	-5	14	0	-1
COc1cc(NC(=O)c2sc3ncnc(N(C)c4ccccc4)c3c2C)cc(OC)c1OC	50*	8	0	0
CN1CCN(c2cc(-c3ccccn3)nc(-c3ccccn3)n2)CC1	32	112*	-1	2
CCN(CC)C(=O)C1CCCN(c2nc(Nc3ccc(NC(C)=O)cc3)c3ncn(Cc4ccc(C(F)(F)F)cc4)c3n2)C1 (configuration not stated)	3	0	0	0
Cc1ccc(C2=C/C(=C/c3ccc(Cl)cc3)C(=O)O2)cc1	15	0	0	-1
CC(C)(C)c1ccc(-c2nc(-c3ccccn3)no2)cc1	96*	9	0	-9
CCN(CC)Cc1c(C(=O)N/N=C/c2cccc(OC)c2O)nnn1-c1nonc1N	14	60*	0	-1
SMILES	TEAD-YAP inh	MITF inh	FBW7 act	GPR151 activ
C=CCNC(=S)NNC(=O)c1ccccc1OCCC	2	-13	0	-1
COc1ccc(Cc2cnc(NC(=O)COc3cccc(C)c3)s2)cc1	52*	-4	0	1
O=C(NN=C1CCCCC1)c1cc(O)cc(O)c1	-3	-3	1	0
NNc1nncc2ccccc12	37*!	5	1	-1
Cc1cnc(Nc2ccccc2)nc1NCc1cccc(C(F)(F)F)c1	50*	6	0	2
COc1cccc(C(=O)N2CCN(Cc3ccccc3OC)CC2)c1	-4	0	0	-1
Fc1ccc(CN2CCOc3ccc(-c4ccncc4)cc32)cc1	43*	10	0	0
COc1ccc(C(=O)Nn2c(-c3ccc(F)cc3)nc3ccccc3c2=O)cc1[N+](=O)[O-]	0	12	0	-2
O=C(Nc1ncc(S(=O)(=O)c2ccc([N+](=O)[O-])cc2)s1)c1ccc(Cl)cc1Cl	6	5	0	-1
OCC(O)C(O)C(O)C1(CO)NN=C(c2ccccc2)S1 (configuration not stated)	-10	-5	0	-2
CCOc1ccc2nc(SCc3nc4ncccn4c3Cl)[nH]c2c1	-15	10	0	-1
COc1ccc(C2C(C(=O)N3CCN(c4ccccc4OC)CC3)c3ccccc3C(=O)N2c2ccc(OC)cc2)cc1 (configuration not stated)	34*	3	0	0
Nc1ccc(-c2nc3ccccc3s2)c(Cl)c1	-1	-2	0	0
O=c1[nH]c(-c2ccccc2O)nc2sc3c(c12)CCCC3	-5	11	1	-1
COc1ccccc1C1C(C#N)=C(N)Oc2c1sc1ccccc21 (configuration not stated)	33*	-10	0	0
CC(=O)Nc1ccc(Oc2nnc(C)c3ccccc23)cc1	65*	-21	0	-1
COc1cc(/C=C2/C(=O)Nc3ccccc32)cc(OC)c1O	-11	1	0	1
COc1c(OC(C)=O)ccc(/C=N/NC(=O)COc2c(C)ccc(C)c2C)c1[N+](=O)[O-]	52*	7	1	2
Nc1ccc2c(c1)C(=O)N(c1ccc(O)cc1)C2=O	4	3	0	0
O=[N+]([O-])c1c(N2CCCCCC2)ncnc1N1CCCCCC1	3	21	0	2
CC(=O)NC(CC(C)C)C(=O)NC(Cc1ccccc1)C(N)=O (configuration not stated)	-2	6	2.5*	0
Cc1ccc(/C(N)=N/OC(=O)Cc2cccc3ccccc23)cc1	4	-3	0	1
Cc1cc(OCCCNCCN)ccc1C(C)C	-2	-2	0	-2
O=C(NCCc1ccc(O)cc1)c1cccc(-c2ccc(N3CCOCC3)nc2)n1	46*	-2	0	-1
COc1ccc(CC(=O)Nc2ccc(-c3cn[nH]c3)cc2N2CCN(C)CC2)cc1	-13	-1	1	1
O=C(N/N=C\c1cccc([N+](=O)[O-])c1)c1ccc(O)cc1	2	-24	0	-1
CC(=O)C1=C(O)C(=O)N(CC(=O)O)C1c1ccc(F)cc1 (configuration not stated)	1	12	1	-1
Clc1ccc2nc(C3CCN(Cc4nnnn4Cc4cccs4)CC3)[nH]c2c1	36*	12	0	-1
CCC(C)N(C(=O)c1cccc([N+](=O)[O-])c1)C(C)CC (configuration not stated)	-2	-76	2.0*	1
Cn1c(=O)cc(OCCCC(=O)NC2CCN(Cc3ccccc3)CC2)c2ccccc21	6	9	1	-2
